Screening results from PubChem BioAssay.
Rows were chosen to be rich in hits. Some 2.9% of all compounds tested hit in one or more screens of this group.
ADAM17 inh = inhibitors of human ADAM17 | 370,000 tested, 0.83% active | inhibition, % at 6.95 µM | recombinant ADAM17, EDANS/DABCYL FRET peptide cleavage | P78536;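 active = inhibition above the mean of compounds lying between control limits plus 3 SD, set per campaign, cut at about 8.5% in these data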;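 also: 0% = DMSO-only wells as the low control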
PLC-gamma1 inh = inhibitors of human phospholipase C gamma1; P19174; purified PLC-gamma1, fluorogenic substrate, fluorescence; inhibition, % at 12.2 µM; 370,000 tested, 0.84% active; AID 720700
ADAM10 inh = ADAM10 inhibition, QFRET primary screen | O14672 | recombinant ADAM10, EDANS/DABCYL FRET peptide cleavage, 3 h | inhibition, % at 7 µM | 370,000 tested, 0.62% active | AID 720582;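 active = inhibition above a per-campaign cutoff equal to the mean of compounds falling between control-based bounds plus 3 SD, cut at about 20% in these data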;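 also: 0% = DMSO wells while the 100% control is not disclosed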
PLC-beta3 inh = blocks human PLC-beta3 enzyme activity; Q01970; Purified PLC-beta3, fluorogenic substrate, fluorescence; inhibition, % at 12.2 µM; 370,000 tested, 0.18% active; in the data active = inhibition above about 11%;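 also: 0% = median of compound wells on plate and 100% = full blocker control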
Target sequence (Q01970 whole entry, looked up): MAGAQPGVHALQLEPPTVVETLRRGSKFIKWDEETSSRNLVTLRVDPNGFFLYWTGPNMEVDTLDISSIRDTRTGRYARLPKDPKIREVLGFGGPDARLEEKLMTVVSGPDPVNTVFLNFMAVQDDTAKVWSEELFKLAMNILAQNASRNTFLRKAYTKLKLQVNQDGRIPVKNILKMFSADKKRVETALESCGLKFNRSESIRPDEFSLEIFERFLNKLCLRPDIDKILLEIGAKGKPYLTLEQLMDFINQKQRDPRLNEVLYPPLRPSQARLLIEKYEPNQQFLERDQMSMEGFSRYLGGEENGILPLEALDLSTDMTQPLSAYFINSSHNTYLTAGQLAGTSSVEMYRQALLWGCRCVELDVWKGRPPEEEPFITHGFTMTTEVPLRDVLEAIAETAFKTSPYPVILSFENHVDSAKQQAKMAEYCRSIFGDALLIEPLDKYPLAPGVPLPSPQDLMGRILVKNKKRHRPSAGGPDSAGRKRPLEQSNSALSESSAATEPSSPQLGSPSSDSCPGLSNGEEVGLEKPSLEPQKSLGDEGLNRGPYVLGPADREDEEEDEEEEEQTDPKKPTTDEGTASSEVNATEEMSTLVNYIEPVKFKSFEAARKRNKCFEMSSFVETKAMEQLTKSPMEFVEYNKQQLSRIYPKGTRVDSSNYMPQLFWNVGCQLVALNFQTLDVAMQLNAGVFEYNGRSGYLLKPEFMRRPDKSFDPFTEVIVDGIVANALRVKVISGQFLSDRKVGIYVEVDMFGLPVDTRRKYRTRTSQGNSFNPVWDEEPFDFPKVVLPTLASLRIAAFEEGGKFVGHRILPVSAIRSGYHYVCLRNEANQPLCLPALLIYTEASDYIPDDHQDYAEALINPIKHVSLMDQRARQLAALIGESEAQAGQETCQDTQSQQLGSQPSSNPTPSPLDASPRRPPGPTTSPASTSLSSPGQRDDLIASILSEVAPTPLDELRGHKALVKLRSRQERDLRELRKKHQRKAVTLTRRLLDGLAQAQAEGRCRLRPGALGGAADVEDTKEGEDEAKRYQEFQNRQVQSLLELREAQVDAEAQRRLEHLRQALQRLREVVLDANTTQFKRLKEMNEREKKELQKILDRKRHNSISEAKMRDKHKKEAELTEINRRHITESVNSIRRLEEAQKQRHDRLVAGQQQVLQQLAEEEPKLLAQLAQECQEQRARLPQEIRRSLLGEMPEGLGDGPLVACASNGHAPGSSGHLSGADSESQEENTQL
proKLK7 act = activates the human kallikrein-7 zymogen; AID 652039; activation, % at 7 µM; P49862; purified proKLK7, EDANS-DABCYL substrate fluorescence; 100% is mature enzyme control, 0% vehicle; 370,000 tested, 0.9% active;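 active = activation above the mean of all tested compounds plus 3 SD, computed per campaign excluding outliers beyond control limits, cut at about 13% in these data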
PLCg1 ctr = inhibits human PLC-gamma1 in PLC-beta3 counter-screen; AID 743258; shares compounds with PLC-gamma1 inh; 3,300 tested, 3.1% active; inhibition, % at 12.3 µM; purified PLC-gamma1, fluorogenic substrate, fluorescence
PLCbeta3 conf = confirmation of human PLC-beta3 inhibitors; AID 743261; purified PLC-beta3, fluorogenic substrate fluorescence; shares compounds with PLC-gamma1 inh; 3,300 tested, 1% active; inhibition, % at 12.3 µM; in the data active = inhibition above about 11%
* hit, by the source's call; x = no result shown. Rule as the data show it, unless noted: active = inhibition above about 9.5%; inactive = the rest.

SMILES | ADAM17 inh | PLC-gamma1 inh | ADAM10 inh | PLC-beta3 inh | proKLK7 act | PLCg1 ctr | PLCbeta3 conf
Cc1cc(C)c2c(=O)n(CC(=O)Nc3ccc(Cl)cc3)sc2n1 | -13 | 1 | -18 | -5 | 0 | x | x
N#CCNC(=O)C1c2ccccc2Oc2ccccc21 | 2 | 13* | 5 | 0 | 0 | -3 | 1
O=[N+]([O-])c1cc(S(=O)(=O)C(F)(F)F)ccc1Sc1nc2ccccc2s1 | -1 | 4 | 2 | 3 | 1 | x | x
CC(=O)NC12CC3CC(C1)CC(C(=O)N(C)Cc1cccc(Cl)c1Cl)(C3)C2 | -2 | 13* | 10 | -3 | 0 | -5 | -2
Cc1cccnc1NC(=O)c1ccc(S(=O)(=O)N2CCCCC2)cc1 | 2 | 11* | 2 | 3 | 0 | -3 | 6
Cc1ccc([N+](=O)[O-])cc1S(=O)(=O)Nc1cccc(S(=O)(=O)NC2=NCCC2)c1 | 5 | 9.6* | 8 | 7 | 0 | -5 | -3
OCCOCCn1c(C(CO)Nc2nc(-c3cccc(Br)c3)cs2)nc2ccccc21 (stereo not drawn) | 3 | 2 | 2 | 1 | 1 | x | x
COc1ccc(C(=O)NCC2CCN(C(=O)C(=O)c3cccs3)CC2)cc1 | -4 | 1 | -3 | 0 | 0 | x | x
CCOC(=O)/C(C#N)=C1/C=CN(C)C=N1 | 1 | 10* | -1 | 8 | 0 | 14* | 9
O=C(NCc1cccnc1)c1ccc(NC(=O)c2ccc([N+](=O)[O-])cc2)cc1 | -2 | 13* | 3 | -1 | 0 | -2 | -1
Cc1ccc(C(=O)Nc2ccccc2C(=O)N2CCCCCC2)cc1 | -1 | 10* | -1 | 8 | 1 | -8 | -6
COc1ccc(CCNC(=O)Nc2ccc3c(c2)[C@]2(CC(=O)N(CC(C)C)C2c2ccccc2)C(=O)N3C)cc1OC (stereo partly drawn) | 5 | 4 | 2 | 8 | 0 | x | x
Cc1ccc(S(=O)(=O)N2CCOCC2)cc1NC(=O)CNCC1CCCCC1 | -4 | 10* | 5 | 5 | -1 | -5 | -1
COc1ccc(CN2CCNC(=O)C2CC(=O)NCCc2nc(C)c3c(n2)CCC3)cc1C (stereo not drawn) | -5 | -7 | -3 | -13 | 0 | x | x
Cc1cc(C)c2c(c1)/C(=N/NS(=O)(=O)c1ccccc1)CCC2 | -7 | 0 | -6 | 11* | 0 | 3 | -1
O=C(O)c1cc2c(cc1Cl)N1CCCCCC1=NS2(=O)=O | 2 | 19* | 2 | 0 | 0 | -6 | -1
CN1CCN(c2nc3c(c(=O)[nH]c(=O)n3C)n2CCOc2ccccc2)CC1 | -3 | 2 | 7 | 3 | 0 | x | x
O=C(Cc1ccccc1Cl)Nc1cccc(S(=O)(=O)N2CCOCC2)c1 | 5 | 9.9* | 10 | 2 | 0 | -3 | -3
COC1CCN(C(=O)c2cc(COc3ccc(-n4cncn4)cc3)on2)CC1 | 1 | 0 | -1 | -4 | 0 | x | x
COc1ccc(-n2c(C)c(C(C)=O)c3cc(O)ccc32)cc1 | -1 | 0 | -2 | -3 | 0 | x | x
c1ccc2c(C3OCC4(CCCC4)CO3)cccc2c1 | 4 | 9.6* | -9 | 2 | 1 | -1 | -2
Cc1ccc(NS(=O)(=O)c2ccc(NC(=O)c3ccccc3C(=O)O)cc2)c(C)c1 | 0 | -1 | -2 | -5 | 0 | x | x
O=C1c2ccccc2C(=O)N1c1ccccc1 | -5 | 1 | -13 | 3 | 0 | x | x
CCCC1CCC2(CC1)CCC2OC(=O)Nc1ccc(C)cc1 (stereo not drawn) | 0 | -2 | 1 | -3 | x | x | x
COc1ccc(N2CCN(CCCNC(=O)CCc3ccc(F)cc3)CC2)cc1 | -3 | 1 | 0 | 2 | 0 | x | x
SMILES | ADAM17 inh | PLC-gamma1 inh | ADAM10 inh | PLC-beta3 inh | proKLK7 act | PLCg1 ctr | PLCbeta3 conf
Cc1ccc(NS(=O)(=O)c2ccc(OCC(=O)NCc3ccncc3)cc2)cc1 | 5 | 3 | 6 | 11* | 0 | -7 | -1
COc1ccc2c3c([nH]c2c1)[C@]1(CCNC=O)Nc2ccccc2C1=NCC3 | -7 | -9 | -21 | -12 | x | x | x
C/C(=N\Nc1ccc([N+](=O)[O-])cc1[N+](=O)[O-])C(C)(C)C(C(=O)O)C(=O)O | 2 | 11* | 7 | 5 | 0 | -3 | 1
COC(=O)c1ccccc1NC(=O)CCNC(=O)Cn1cnc2ccccc2c1=O | 0 | -2 | 1 | 0 | 0 | x | x
O=S(=O)(/N=C(/Nc1ccccc1)C(F)(F)F)c1ccccc1 | 4 | 9.6* | 13 | 5 | 0 | -5 | 0
CC1(C)Cc2c(cnn2-c2ccc(F)cc2)C(NC(=O)C2=CC(=O)CC(C)(C)O2)C1 (stereo not drawn) | 0 | -21 | -1 | 3 | 0 | x | x
CC(C)C[C@@H](CO)N1CCN(C)CCC1=O | 6 | 14* | -5 | 5 | 0 | -6 | -2
O=C(c1cccc(I)c1)N1CCC(Oc2cccnc2)CC1 | 0 | 2 | 5 | -1 | 0 | x | x
NC(=S)N=Nc1c(O)n(CC(=O)Nc2ccccc2)c2ccccc12 | -1 | 7 | -3 | 2 | 0 | x | x
O=C(C1CCC(CNS(=O)(=O)c2cccs2)CC1)N1CCCCC1 (stereo not drawn) | 5 | 6 | 6 | 16* | 0 | -4 | -2
COc1ccccc1NC(=S)NCCC(c1ccccc1)c1ccccc1 | 4 | 3 | 7 | 2 | 0 | x | x
COCc1cc(N2CCNC[C@@H]2C)ccc1N1CCN(Cc2ccccc2)[C@H](C)C1 | -6 | -1 | -12 | -3 | 0 | x | x
COc1ccccc1CNc1ncccn1 | 5 | 9.7* | 10 | 1 | 0 | -2 | 2
C#CCNC(=O)C[C@H]1C[C@@]2(C(=O)OC)C(=C[C@H](C(C)(C)C)O[C@@H]2C)N(Cc2ccco2)C1=O | -3 | -2 | -7 | -2 | 0 | x | x
O=C(ON=C1CCN(c2ccc([N+](=O)[O-])cc2)CC1)c1ccccc1 | 2 | 9.9* | 2 | 0 | 0 | -6 | -4
O=c1cc(-c2ccccc2)[nH]n1-c1ccccc1 | -1 | -1 | -4 | -14 | 0 | x | x
COC(=O)[C@]12C[C@H](CC(=O)N3CCCCC3)C(=O)N(CCc3ccc(OC)c(OC)c3)C1=C[C@H](C1CCCC1)O[C@@H]2C | 3 | 0 | 6 | 6 | 1 | x | x
NC(=O)C1(N2CCCCC2)CCN(Cc2ccccc2Cl)CC1 | 3 | 8 | -1 | 11* | 0 | -5 | -3
Cc1ccc2cc(CCNC(=O)c3cccc([N+](=O)[O-])c3)c(=O)[nH]c2c1C | 1 | 10* | -12 | -1 | 0 | 3 | 1
CC(C)S(=O)(=O)N1CCCC(c2cc(C(=O)NCc3ccccc3)no2)C1 (stereo not drawn) | -2 | 4 | 3 | 3 | 0 | x | x
O=C(CN1CCc2onc(-c3ccc(-n4cc(COc5ccc([N+](=O)[O-])cc5)nn4)cc3)c2C1=O)N1CCOCC1 | -2 | -3 | -4 | -1 | 0 | x | x
O=C(Cc1ccccc1)Nc1cccc(NC(=O)c2cccs2)c1 | 8 | 11* | 12 | 4 | 0 | -4 | -1
